Experimental findings from PubChem BioAssay AID1578 (Sanford-Burnham Center for Chemical Genomics, 2009) are described below.

Screen size: about 290,000 compounds; about 3,000 (1%) were called active. No stated cut-off is given here; in the data, active means inhibition mostly above about 36% (no sharp cut-off); inactive means mostly below about 34%. Many of the other results were omitted from the sample, so actives are more common in it than they were.

The term inhibition denotes the relative decrease from the control value, in per cent.

A short description of the experiment: inhibition of NOD1-driven NF-kB reporter – cell-based, luminescence, uHTS, primary screen (AID 1578).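 Further: HEK-293T reporter cells stimulated with the NOD1 agonist gamma-tri-DAP.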 The settings on record: NOD1-driven NF-kB luciferase reporter cells, at 4 µM, hits give high values. Background: In a reporter assay the amount or activity of a reporter protein is the signal.
In the case of `CCN1CCN(CC(=O)N2N=C(c3cccs3)CC2c2ccc(C)cc2)C(=O)C1=O` (centres undefined), the inhibition was -19.6% (inactive).

Turning to `O=C(N/N=C/c1ccccn1)c1ccc(Br)cc1`, the inhibition was 103% (active).

With `O=C(/C=C/c1ccccc1)Nc1ccc2c(c1)OCCO2`, the inhibition is -2.7% (inactive).

Take `CCC(C)(C)NC(=S)Nc1ccccc1C`: the inhibition was -38.1% (inactive).

Take `COc1ccc(S(=O)(=O)Nc2ccc(O)c(Sc3ncn[nH]3)c2)cc1`: the inhibition is -28.8% (inactive).

For `CCO[C@H]1OC(C(=O)N2CCCCCCC2)=C[C@@H](C)[C@@H]1CCCO`, the inhibition was 40% (active).

Consider `CCOC(=O)c1[nH]n(-c2ccc(Cl)cc2)c(=O)c1C`, for which the inhibition is -33.9% (inactive).

For `COc1ccc(C2(O)CCN(C(=O)NC3CCCCC3)CC2)cc1`, the inhibition is -14.2% (inactive).

On to `N=C1C(c2nc3ccccc3s2)=C(O)CN1NC(=O)c1ccc([N+](=O)[O-])cc1`, for which the inhibition is 102% (active).

Regarding `CCOC(=O)C(=Cc1ccc(Br)cc1)C(=O)OCC`, the inhibition is 36.2% (active).

As for `CCOc1ccccc1NC(=O)c1sc2ncn(CC(=O)N3CCOCC3)c(=O)c2c1C`, the inhibition was 1.5% (inactive).

Consider `O=C(Nc1nc2ccccc2s1)c1ccc([N+](=O)[O-])o1`, for which the inhibition was 6.5% (inactive).

`CC(C)Cc1nc(N2CCN(C(=O)c3ccco3)CC2)c(C#N)c2c1CCCC2`: the inhibition was 2.6% (inactive).

`COc1ccc(C(=O)/C=C/Sc2nc3ccccc3o2)cc1`: the inhibition was 38.4% (active).

As to `CC1=NNC(=O)/C1=C\c1cn(-c2ccccc2)nc1-c1ccccc1`, the inhibition is 64.7% (active).

`CCCc1nnc(NC(=O)CCC(=O)NC2CCCc3ccccc32)s1` (centres undefined): the inhibition is 89.6% (active).

Regarding `CC(=O)N1c2ccc(S(=O)(=O)N3CCC(C(=O)Nc4cccc(C)c4)CC3)cc2CC1C` (centres undefined), the inhibition was -24.4% (inactive).

In the case of `N#Cc1nc(Cc2ccccc2)oc1NCc1cccnc1`, the inhibition was -33.9% (inactive).

`O=C(N/N=C/C=C/c1ccccc1)c1cc(C2CC2)[nH]n1`: the inhibition was 0.1% (inactive).

As to `COc1ccc(NC(C)=O)cc1S(=O)(=O)NC(Cc1ccccc1)C(=O)O` (centres undefined), the inhibition is -2.4% (inactive).

As for `Cc1cc(C)cc(NC(=S)NCc2cccnc2)c1`, the inhibition is -23.4% (inactive).

Consider `O=c1[nH]ncc2c3ccccc3n(Cc3ccc(F)cc3)c12`, for which the inhibition was -2.2% (inactive).

For `Nc1ccc(-c2nc3cc([N+](=O)[O-])ccc3o2)cc1`, the inhibition is -15.4% (inactive).

`CN(C)S(=O)(=O)c1cccc(N=C2NN=C(c3ccccc3)CS2)c1`: the inhibition is 26.1% (inactive).

`COC(=O)c1cn(NC(=O)c2cnccn2)c(=O)c2ccccc12`: the inhibition was 3% (inactive).

On to `CC(=O)/C(C#N)=C1\NC(=O)C(Cc2ccc(C)c(Cl)c2)S1` (centres undefined), for which the inhibition was 26.5% (inactive).

On to `COc1ccc(NS(=O)(=O)c2ccc(-c3coc(C)n3)cc2)cc1`, for which the inhibition is 5.2% (inactive).

Consider `O=C(NCc1ccc2c(c1)OCO2)c1nc(S(=O)(=O)Cc2ccccc2)ncc1Cl`, for which the inhibition is 16.2% (inactive).

On to `O=C(N/N=C/c1ccncc1)c1cc2ccccc2cc1O`, for which the inhibition was 11.3% (inactive).

On to `COc1ccc(-c2nc(CSCC(=O)NC3CCN(Cc4ccccc4)CC3)c(C)o2)cc1OC`, for which the inhibition is -11.6% (inactive).

In the case of `CCOC(=O)c1[nH]ncc1CN1CCCC(C(=O)c2ccc(OC)c(OC)c2)C1` (centres undefined), the inhibition is 111% (active).

Turning to `Cc1ccccc1NC1=CC(=O)CC(C)(C)C1`, the inhibition was 1.1% (inactive).

For `Cc1occc1C(=O)O/N=C(\N)c1ccccc1`, the inhibition was -8.7% (inactive).

Consider `CSc1nncc(-c2ccc(F)cc2)n1`, for which the inhibition is 12.5% (inactive).

`CC(C)(C)OC(=O)N1CCC(CC2CC(c3cccc(Br)c3)=NO2)(C(=O)O)CC1` (centres undefined): the inhibition is -12.7% (inactive).

In the case of `Cn1cc(CNCc2ccc(OC(F)(F)F)cc2)c(-c2ccc3c(c2)OCCO3)n1`, the inhibition was 75.4% (active).

On to `Cc1ccc(C(C)C)c(OCC(O)CN2CC(C)OC(C)C2)c1` (centres undefined), for which the inhibition was 5.4% (inactive).

On to `Cc1c(O)c2cccnc2[nH]c1=O`, for which the inhibition is -21.9% (inactive).

With `O=C(CN1C(=O)c2ccccc2C1=O)Oc1ccc(Cl)cc1`, the inhibition is -14.3% (inactive).

`CCN(CC)S(=O)(=O)c1cccc(C(=O)N/N=C/c2ccc(N3CCOCC3)cc2)c1`: the inhibition is -29.1% (inactive).

With `Oc1[nH]c(=S)sc1/C=C1\C(c2ccccc2)=Nc2ccccc21`, the inhibition was 72.5% (active).

With `COc1ccc(C(=O)N/N=C/c2c(C)[nH]c(=O)[nH]c2=O)cc1`, the inhibition was -27.4% (inactive).

Consider `O=C(NC1CCCCCCC1)c1cc(COc2ccc3ncccc3c2)on1`, for which the inhibition was 44.4% (active).

With `O=C(Cc1cccs1)Nc1nc2ccccc2s1`, the inhibition was -32.2% (inactive).

With `[O-][n+]1cccc2c(Br)cc(Br)c(O)c21`, the inhibition is 86% (active).

Take `COc1cc(NC(=S)NCCCN2CCOCC2)c(OC)cc1NC(=O)c1ccco1`: the inhibition was -24.2% (inactive).

On to `NC(=O)N1N=C2/C(=C/c3ccccc3)CCCC2C1c1ccccc1` (centres undefined), for which the inhibition was -6.2% (inactive).

In the case of `CN(Cc1ccccc1F)c1ncnc2sccc12`, the inhibition is -28.7% (inactive).

Consider `O=C(/C=C/c1ccccc1)Nc1ncn[nH]1`, for which the inhibition is 59.8% (active).

Regarding `CC1=CN2C(=N)/C(=C/c3ccc(Sc4ccc(C)cc4)o3)C(=O)N=C2S1`, the inhibition is -6.2% (inactive).

As to `O=C(/C=C/c1ccccc1)Nc1sc2c(c1C(=O)O)CCC2`, the inhibition was -2.6% (inactive).

With `CCN1C=CC(=C2C(=O)c3ccccc3C2=O)C=C1`, the inhibition was 90.4% (active).

Take `O=C(N/N=C/c1cccc(OC(=O)c2cccc(Br)c2)c1)c1ccncc1`: the inhibition is -35% (inactive).

With `c1ccc2c(c1)OCC(c1nn3c(Cn4nnc5ccccc54)nnc3s1)O2` (centres undefined), the inhibition is -10.7% (inactive).

In the case of `CSc1ccc(/C=C/C(=O)OCC(=O)N(C)CCC#N)cc1`, the inhibition was -23% (inactive).

For `Fc1ccc(-n2nnnc2-c2ccccc2Cl)cc1`, the inhibition is -26.4% (inactive).

`c1ccc(-c2nc3cnccn3c2Nc2ccc3c(c2)OCCO3)cc1`: the inhibition is -26.2% (inactive).

Take `C=CCn1c(C)cc(C2=NNC(=NC(C)(C)C)SC2)c1C`: the inhibition is 65% (inactive).

In the case of `O=C(/C=C/c1ccc(OCCCF)cc1)Nc1ccnc(-c2cccnc2)n1`, the inhibition was 8.2% (inactive).

Take `O=C(/C=C/c1ccccc1)Nc1cc(NC(=O)/C=C/c2ccccc2)cc(C(=O)O)c1`: the inhibition is -29.4% (inactive).

`CCN(CC)S(=O)(=O)c1cc(NC(=O)Cn2cnc3ccccc3c2=O)ccc1C`: the inhibition was -1.6% (inactive).

Consider `O=C(O)CCCCCNCc1ccncc1`, for which the inhibition was -8% (inactive).

`COc1ccc(/C=C/C(=O)c2ccc(NC3=NCCCS3)cc2)cc1OC`: the inhibition was 44.3% (active).

On to `CCCCn1c(CCC(=O)O)nc2c1c(=O)[nH]c(=O)n2CCC`, for which the inhibition is -15.7% (inactive).

With `Cc1cnnn1-c1ccc(C(=O)CCl)cc1`, the inhibition was 19.4% (inactive).

In the case of `CC1C(=NO)C(C)C(c2ccc(N(C)C)cc2)NC1c1ccc(N(C)C)cc1` (centres undefined), the inhibition was 4% (inactive).

With `O=C(CCl)c1ccc2c(c1)CCN2C(=O)C1CC1`, the inhibition is 76.4% (active).

In the case of `O=[N+]([O-])c1ccc(-c2cnc3ccccc3n2)cc1`, the inhibition is -42.9% (inactive).

For the compound `CCOC(=O)Cc1csc(NC(=O)CSc2ncnc3c2cnn3-c2ccccc2Cl)n1`, the inhibition is -4.7% (inactive).

Regarding `CN(C(=S)NC(=O)/C=C/c1ccc(F)cc1)C1CCCCC1`, the inhibition was -22.9% (inactive).

In the case of `CCCCn1c(SCC(=O)N2CCOCC2)nc2ccccc2c1=O`, the inhibition is -11.7% (inactive).

`Cc1cc(Br)c(S(=O)(=O)NCc2ccncc2)cc1C`: the inhibition was 26% (inactive).

As for `CCCC(=O)NCCc1nc2ccccc2n1CCC`, the inhibition is -14.2% (inactive).

As for `CCn1c(SCC(=O)N/N=C(\C)c2ccncc2)nnc1-c1ccc(C)cc1`, the inhibition was -7.3% (inactive).

Turning to `O=C(O)c1cccc(COc2ccccc2Cl)c1`, the inhibition is 97.2% (inactive).

Consider `O=C(O)CCC(=O)Nc1cccc(-c2nnc(-c3ccccc3)o2)c1`, for which the inhibition is 15.5% (inactive).

Take `Cn1nc(C(=O)NC2CCCN(Cc3ccccc3F)C2)c2ccccc2c1=O` (centres undefined): the inhibition was -20.9% (inactive).

Take `Brc1ccc(OCc2ccccc2)c(CNCc2ccncc2)c1`: the inhibition is 44.1% (inactive).

Regarding `O=[N+]([O-])c1ccc(/C=C/c2ccc3ccccc3n2)cc1`, the inhibition is -12.9% (inactive).

Turning to `COc1cc(S(=O)(=O)n2nc(C)cc2C)ccc1Cl`, the inhibition was -30.9% (inactive).

Regarding `Cc1cc(/C=N/n2c(COc3ccccc3C)nc3ccccc3c2=O)c(O)c([N+](=O)[O-])c1`, the inhibition is 15% (inactive).

Regarding `O=C(Nc1cccc(Cl)c1)c1cc(N=Nc2ccc([N+](=O)[O-])cc2Cl)ccc1O`, the inhibition is 95.3% (active).

As for `Cc1ccsc1C(=O)NNC(=O)C1CC=CCC1C(=O)O` (centres undefined), the inhibition was -25.2% (inactive).

For `Fc1ccc(CSc2ncnc3nc[nH]c23)cc1`, the inhibition is -14.8% (inactive).

As for `COc1cc(C)c(C)cc1S(=O)(=O)n1c(C)nc2ccccc21`, the inhibition is -11.1% (inactive).

As for `Cc1ccccc1NC(=O)c1ccc(-c2ccc(Cl)cc2Cl)o1`, the inhibition is -41.4% (inactive).

Take `N#Cc1cc2ccccc2nc1SCC(=O)NC1CC1`: the inhibition was -32.4% (inactive).

On to `CCN(CC)S(=O)(=O)c1ccc(F)cc1`, for which the inhibition is 71.7% (active).

In the case of `Cc1ccc(NC(=O)CCc2nc3ccccc3s2)c(O)c1`, the inhibition was 43% (active).

With `OCC[C@@H]1C[C@H](O)[C@@H](O)[C@]2(Cc3ccccc3CO2)O1`, the inhibition was 15% (inactive).

For `CCCCN(C)C(=O)Cn1nc(-c2ccc(Cl)cc2)ccc1=O`, the inhibition was -9.3% (inactive).

On to `CC(=O)Nc1cn(-c2ccccc2)nc1-c1ccccc1`, for which the inhibition was -27.2% (inactive).

Turning to `O=C(Cn1c(=O)oc2ccccc21)NC(=O)NCc1ccco1`, the inhibition is -3.9% (inactive).

Take `Cc1ccc(SCC(=O)Nc2cc([N+](=O)[O-])ccc2O)cc1`: the inhibition was 77.2% (active).

Consider `Cc1cc(C)c(C#N)c(SCC(=O)N2CCCCC2)n1`, for which the inhibition is -5.5% (inactive).

For `CC(=O)C(=Cc1ccc(C(=O)O)cc1)C(C)=O`, the inhibition is -17.7% (inactive).

As to `CCCC[C@@H]1CNC(=S)N1CCc1cccc(F)c1`, the inhibition is -29.2% (inactive).

Regarding `COc1ccc2[nH]c3c(c2c1)CC(C)NC3=O` (centres undefined), the inhibition is 87% (active).

Take `Cc1cccc(C(=O)N=c2sccn2C)c1[N+](=O)[O-]`: the inhibition was -69.7% (inactive).
